Results filed as inconclusive are left out. Activity calls are given as the source filed them. The calls were made as follows: active = hit-call score of the fitted dose curve at least 0.9, where 1 is the maximum; inconclusive = response in the unintended direction; inactive = score below 0.9.
Assays:
[1] = biological target: guinea pig Leukotriene D4 Receptor (LTD4), CYSLTR1 (gene 100135514) (UniProt Q2NNR5); experiment: NVS_GPCR_gLTD4: NovaScreen (NVS) G Protein-Coupled Receptor Assay for guinea pig Leukotriene D4 Receptor (LTD4) (AID 2283248)
guinea pig Leukotriene D4 Receptor (LTD4), CYSLTR1 (gene 100135514), sequence (Q2NNR5 whole entry, looked up): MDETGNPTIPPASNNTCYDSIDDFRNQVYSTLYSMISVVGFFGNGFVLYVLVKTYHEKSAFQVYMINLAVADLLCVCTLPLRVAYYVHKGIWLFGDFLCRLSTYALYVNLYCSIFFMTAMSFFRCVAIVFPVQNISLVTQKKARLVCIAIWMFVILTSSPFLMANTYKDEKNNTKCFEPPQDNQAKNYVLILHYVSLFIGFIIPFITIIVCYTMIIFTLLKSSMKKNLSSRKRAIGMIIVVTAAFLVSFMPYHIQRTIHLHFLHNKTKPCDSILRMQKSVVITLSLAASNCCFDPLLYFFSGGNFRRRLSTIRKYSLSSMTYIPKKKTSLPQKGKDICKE
How it was run: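 Guinea pig lung membrane preparation; bound radioligand measured by filter scintillation after 1 h, loss of signal versus DMSO marking displacement. Compounds tested at 25 uM in duplicate, hits retested to max 50 uM.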

[2] = system: guinea pig Leukotriene B4 Receptor (LTB4), gene 100379538; experiment: NVS_GPCR_gLTB4: NovaScreen (NVS) G Protein-Coupled Receptor Assay for guinea pig Leukotriene B4 Receptor (LTB4) (AID 2283247)
How it was run: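 Membranes from guinea pig spleen incubated 2 h with radioligand and compound; bound counts measured by filtration and scintillation. Screened first at 25 uM in duplicate, then actives titrated to a 50 uM top concentration relative to DMSO.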

[3] = biological target: human Serotonin, 5-Hydroxytryptamine Receptor 2A (5HT2A), HTR2A (gene 3356) (UniProt P28223); experiment: NVS_GPCR_h5HT2A: NovaScreen (NVS) G Protein-Coupled Receptor Assay for human Serotonin, 5-Hydroxytryptamine Receptor 2A (5HT2A) (AID 2283249)
human Serotonin, 5-Hydroxytryptamine Receptor 2A (5HT2A), HTR2A (gene 3356), sequence (P28223 whole entry, looked up): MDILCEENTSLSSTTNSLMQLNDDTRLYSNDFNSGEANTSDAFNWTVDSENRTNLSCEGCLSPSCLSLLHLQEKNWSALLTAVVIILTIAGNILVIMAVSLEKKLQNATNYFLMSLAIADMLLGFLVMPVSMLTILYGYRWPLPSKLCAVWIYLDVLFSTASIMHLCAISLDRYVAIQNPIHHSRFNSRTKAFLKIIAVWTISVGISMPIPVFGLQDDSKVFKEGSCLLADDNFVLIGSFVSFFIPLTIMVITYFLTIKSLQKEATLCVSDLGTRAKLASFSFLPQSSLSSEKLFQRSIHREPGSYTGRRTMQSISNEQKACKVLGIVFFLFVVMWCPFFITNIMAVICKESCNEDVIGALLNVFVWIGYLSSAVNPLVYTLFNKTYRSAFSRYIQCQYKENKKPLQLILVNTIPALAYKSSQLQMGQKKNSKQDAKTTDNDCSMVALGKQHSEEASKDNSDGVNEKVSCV
How it was run: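 Radioligand displacement on human cortex tissue extract, counted by filtration and scintillation 1.5 h post-dosing. Initial single-concentration screen at 25 uM in duplicate, concentration series in follow-up; DMSO as baseline.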

[4] = system: guinea pig Muscarinic, Peripheral (Mperiperal) Receptor, Non-selective Binding, gene 100379235; experiment: NVS_GPCR_gMPeripheral_NonSelective: NovaScreen (NVS) G Protein-Coupled Receptor Assay for guinea pig Muscarinic, Peripheral (Mperiperal) Receptor, Non-selective Binding (AID 2283250)
How it was run: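 Screened in duplicate at 25 uM, hits retested in concentration series to 50 uM max, using bladder membrane radioligand displacement from guinea pig. Filtration and scintillation counting 1 h post-dose, fitted relative to DMSO.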

[5] = biological target: human Serotonin, 5-Hydroxytryptamine Receptor 5A (5HT5A), HTR5A (gene 3361) (UniProt P47898); experiment: NVS_GPCR_h5HT5A: NovaScreen (NVS) G Protein-Coupled Receptor Assay for human Serotonin, 5-Hydroxytryptamine Receptor 5A (5HT5A) (AID 2283251)
human Serotonin, 5-Hydroxytryptamine Receptor 5A (5HT5A), HTR5A (gene 3361), sequence (P47898 whole entry, looked up): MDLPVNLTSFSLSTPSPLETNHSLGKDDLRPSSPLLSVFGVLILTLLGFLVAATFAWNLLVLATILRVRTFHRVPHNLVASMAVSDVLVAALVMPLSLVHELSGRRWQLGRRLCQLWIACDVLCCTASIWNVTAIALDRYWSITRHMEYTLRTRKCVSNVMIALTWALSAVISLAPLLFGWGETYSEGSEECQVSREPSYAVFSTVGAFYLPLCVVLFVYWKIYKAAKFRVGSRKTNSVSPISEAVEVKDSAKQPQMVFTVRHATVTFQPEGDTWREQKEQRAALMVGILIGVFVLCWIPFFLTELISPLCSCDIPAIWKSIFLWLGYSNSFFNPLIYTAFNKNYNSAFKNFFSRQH
How it was run: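 Membranes from HEK293 cells, radioligand binding read by filtration and scintillation after 1 h. Single-concentration duplicate testing at 25 uM, then concentration-response for actives; positive-direction fitting relative to DMSO.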

[6] = biological target: guinea pig Opioid, Kappa 1 Receptor (OpiateK), OPRK1 (gene 100135587) (UniProt P41144); experiment: NVS_GPCR_gOpiateK: NovaScreen (NVS) G Protein-Coupled Receptor Assay for guinea pig Opioid, Kappa 1 Receptor (OpiateK) (AID 2283252);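 also: active means reduced radioligand binding relative to DMSO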
guinea pig Opioid, Kappa 1 Receptor (OpiateK), OPRK1 (gene 100135587), sequence (P41144 whole entry, looked up): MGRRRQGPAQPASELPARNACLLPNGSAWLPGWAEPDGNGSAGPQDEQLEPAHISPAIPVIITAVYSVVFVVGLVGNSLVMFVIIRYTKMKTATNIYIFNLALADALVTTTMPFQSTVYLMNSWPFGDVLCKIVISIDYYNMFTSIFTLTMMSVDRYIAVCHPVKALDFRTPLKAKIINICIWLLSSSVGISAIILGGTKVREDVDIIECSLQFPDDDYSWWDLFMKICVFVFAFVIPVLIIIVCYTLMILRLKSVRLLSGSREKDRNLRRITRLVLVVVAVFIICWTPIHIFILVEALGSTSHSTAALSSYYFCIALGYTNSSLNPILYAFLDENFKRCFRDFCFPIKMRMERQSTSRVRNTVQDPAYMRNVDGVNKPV
How it was run: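 Radioligand binding to kappa opioid receptor in guinea pig cerebellar membranes, read by filtration and scintillation at 2 h. Compounds first tested in duplicate at 25 uM, then actives in concentration series; signal loss fitted against DMSO.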

[7] = biological target: human Serotonin, 5-Hydroxytryptamine Receptor 6 (5HT6), HTR6 (gene 3362) (UniProt P50406); experiment: NVS_GPCR_h5HT6: NovaScreen (NVS) G Protein-Coupled Receptor Assay for human Serotonin, 5-Hydroxytryptamine Receptor 6 (5HT6) (AID 2283253)
human Serotonin, 5-Hydroxytryptamine Receptor 6 (5HT6), HTR6 (gene 3362), sequence (P50406 whole entry, looked up): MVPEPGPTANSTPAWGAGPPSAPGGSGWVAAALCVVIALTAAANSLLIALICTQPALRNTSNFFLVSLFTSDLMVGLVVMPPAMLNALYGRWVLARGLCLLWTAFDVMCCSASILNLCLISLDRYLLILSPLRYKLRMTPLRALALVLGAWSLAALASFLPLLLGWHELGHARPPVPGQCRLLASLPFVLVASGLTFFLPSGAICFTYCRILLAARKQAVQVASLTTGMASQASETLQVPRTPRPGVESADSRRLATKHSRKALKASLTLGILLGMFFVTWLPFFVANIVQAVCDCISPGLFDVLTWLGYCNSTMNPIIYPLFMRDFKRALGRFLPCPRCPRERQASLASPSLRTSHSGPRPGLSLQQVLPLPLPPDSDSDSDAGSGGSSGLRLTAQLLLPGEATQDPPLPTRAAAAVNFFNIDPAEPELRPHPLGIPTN
How it was run: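 Filter scintillation counting of radioligand displacement from HEK293-expressed 5HT6, 1 hour post-dose, with loss of signal relative to DMSO. Single 25 uM duplicates first, with concentration series for confirmation.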

[8] = biological target: human Adenosine A1 Receptor (AdoRA1), ADORA1 (gene 134) (UniProt P30542); experiment: NVS_GPCR_hAdoRA1: NovaScreen (NVS) G Protein-Coupled Receptor Assay for human Adenosine A1 Receptor (AdoRA1) (AID 2283254)
human Adenosine A1 Receptor (AdoRA1), ADORA1 (gene 134), sequence (P30542 whole entry, looked up): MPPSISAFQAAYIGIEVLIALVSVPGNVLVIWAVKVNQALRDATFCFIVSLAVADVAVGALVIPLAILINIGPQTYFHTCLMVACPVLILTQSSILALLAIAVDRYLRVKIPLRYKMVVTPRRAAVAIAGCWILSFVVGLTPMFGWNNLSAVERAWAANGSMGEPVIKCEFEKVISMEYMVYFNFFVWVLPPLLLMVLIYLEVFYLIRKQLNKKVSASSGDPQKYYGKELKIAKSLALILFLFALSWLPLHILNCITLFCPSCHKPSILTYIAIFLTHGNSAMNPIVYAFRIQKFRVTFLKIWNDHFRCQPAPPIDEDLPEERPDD
How it was run: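 Each chemical is first tested twice at 25 uM, actives later in dilution series, against a radioligand bound to human cortex membranes; after 1 h, filter-retained counts are compared with DMSO controls, lower signal indicating displacement.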

[9] = biological target: human Serotonin, 5-Hydroxytryptamine Receptor 7 (5HT7), HTR7 (gene 3363) (UniProt P34969); experiment: NVS_GPCR_h5HT7: NovaScreen (NVS) G Protein-Coupled Receptor Assay for human Serotonin, 5-Hydroxytryptamine Receptor 7 (5HT7) (AID 2283255);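 also: hits reduce specific radioligand binding relative to DMSO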
human Serotonin, 5-Hydroxytryptamine Receptor 7 (5HT7), HTR7 (gene 3363), sequence (P34969 whole entry, looked up): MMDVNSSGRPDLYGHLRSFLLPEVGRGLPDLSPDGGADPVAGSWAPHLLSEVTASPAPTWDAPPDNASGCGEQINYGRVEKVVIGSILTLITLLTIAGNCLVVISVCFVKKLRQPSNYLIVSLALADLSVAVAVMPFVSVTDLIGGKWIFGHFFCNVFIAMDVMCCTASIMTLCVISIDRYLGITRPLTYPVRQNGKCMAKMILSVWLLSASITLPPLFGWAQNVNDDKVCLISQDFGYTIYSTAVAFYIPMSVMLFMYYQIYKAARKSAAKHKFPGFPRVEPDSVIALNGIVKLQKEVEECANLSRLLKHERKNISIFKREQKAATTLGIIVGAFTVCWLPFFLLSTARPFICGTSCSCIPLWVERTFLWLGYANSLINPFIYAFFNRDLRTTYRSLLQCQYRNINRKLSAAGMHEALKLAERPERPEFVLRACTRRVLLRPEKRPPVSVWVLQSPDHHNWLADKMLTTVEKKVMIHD
How it was run: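 Filter-bound radioactivity counted after 1 h, with loss of specific radioligand binding fitted against DMSO. Membrane protein came from CHO cells expressing human 5HT7. Chemicals were tested first at 25 uM in duplicate, then in concentration series if active.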

[10] = system: bovine Histamine 1 Receptor (H1), gene 281231; experiment: NVS_GPCR_bH1: NovaScreen (NVS) G Protein-Coupled Receptor Assay for bovine Histamine 1 Receptor (H1) (AID 2283246)
How it was run: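 Hits from a 25 uM duplicate primary screen were retested in concentration series (top 50 uM); binding measured as scintillation-counted displacement of radioligand from bovine cerebellar membranes after 1 h, normalised to DMSO.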

Measured: AC50

CC(C)c1nnc2ccc(-c3ocnc3-c3cc(F)ccc3F)cn12
inactive: [1]

CC[C@H](C)C(=O)O[C@H]1C[C@H](O)C=C2C=C[C@H](C)[C@H](CC[C@@H](O)C[C@@H](O)CC(=O)O)[C@H]21
active: [2] 0.328 µM

c1ccc(C(O[C@@H]2CCCN(CCc3ccc4c(c3)OCO4)C2)c2ccccc2)cc1
active: [3] 10.1 µM | [4] 0.0261 µM | [5] 25 µM | [6] 3.06 µM | [7] 25 µM | [8] 20.7 µM | [9] 0.99 µM

CCN(CC)C(=S)SSC(=S)N(CC)CC
active: [1] 1.24 µM | [7] 8.33 µM | [9] 13.5 µM
inactive: [6]

O=C(NO)C1(NS(=O)(=O)c2ccc(Oc3ccc(F)cc3)cc2)CCOCC1
active: [2] 7.03 µM

CCCCCCCCCCCCCCCCOS(=O)(=O)O
active: [1] 4.26 µM | [5] 20.6 µM | [9] 15.6 µM

CCCCCCCCCC
not listed: [1] | [2] | [6]
inactive: all other assays above
